In ChEMBL document CHEMBL1961873, “Compounds: GSK PKIS; Assays: Nanosyn kinase panel” (2012):

Legend:
[1] = molecular target: Sphingosine kinase 1 (Homo sapiens) (UniProt Q9NYA1); conditions: at 1 µM;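 note: mean SPHK1 inhibition value reported from the GSK PKIS kinase panel screen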
[2] = molecular target: T1, Sphingosine kinase 2 (Homo sapiens) (UniProt Q9NRA0); conditions: at 0.1 µM
T1 sequence (whole entry): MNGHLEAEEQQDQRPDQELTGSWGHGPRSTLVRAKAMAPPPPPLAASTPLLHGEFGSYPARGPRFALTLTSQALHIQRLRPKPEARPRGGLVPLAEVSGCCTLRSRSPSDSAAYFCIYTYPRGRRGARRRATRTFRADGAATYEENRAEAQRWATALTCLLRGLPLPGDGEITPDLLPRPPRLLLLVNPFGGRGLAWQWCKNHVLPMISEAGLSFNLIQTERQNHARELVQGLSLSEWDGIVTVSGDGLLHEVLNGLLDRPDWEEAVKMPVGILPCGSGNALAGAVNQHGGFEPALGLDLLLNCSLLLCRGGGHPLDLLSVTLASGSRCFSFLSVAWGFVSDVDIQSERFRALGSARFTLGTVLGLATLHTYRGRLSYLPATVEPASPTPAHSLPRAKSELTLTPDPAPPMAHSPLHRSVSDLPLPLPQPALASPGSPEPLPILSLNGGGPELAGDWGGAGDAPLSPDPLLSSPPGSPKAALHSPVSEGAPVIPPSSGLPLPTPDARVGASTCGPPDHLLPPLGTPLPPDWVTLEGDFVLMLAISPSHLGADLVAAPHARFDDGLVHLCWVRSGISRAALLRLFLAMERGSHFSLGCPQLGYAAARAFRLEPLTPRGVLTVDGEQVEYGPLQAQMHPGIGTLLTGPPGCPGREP

[3] = molecular target: T1, Sphingosine kinase 2 (Homo sapiens); conditions: at 1 µM
[4] = molecular target: Casein kinase II subunit alpha (Homo sapiens) (UniProt P68400); conditions: at 0.1 µM
[5] = molecular target: Casein kinase II subunit alpha (Homo sapiens) (UniProt P68400); conditions: at 1 µM
[6] = molecular target: T2, Inhibitor of nuclear factor kappa-B kinase subunit alpha (Homo sapiens) (UniProt O15111); conditions: at 0.1 µM
T2 sequence (whole entry): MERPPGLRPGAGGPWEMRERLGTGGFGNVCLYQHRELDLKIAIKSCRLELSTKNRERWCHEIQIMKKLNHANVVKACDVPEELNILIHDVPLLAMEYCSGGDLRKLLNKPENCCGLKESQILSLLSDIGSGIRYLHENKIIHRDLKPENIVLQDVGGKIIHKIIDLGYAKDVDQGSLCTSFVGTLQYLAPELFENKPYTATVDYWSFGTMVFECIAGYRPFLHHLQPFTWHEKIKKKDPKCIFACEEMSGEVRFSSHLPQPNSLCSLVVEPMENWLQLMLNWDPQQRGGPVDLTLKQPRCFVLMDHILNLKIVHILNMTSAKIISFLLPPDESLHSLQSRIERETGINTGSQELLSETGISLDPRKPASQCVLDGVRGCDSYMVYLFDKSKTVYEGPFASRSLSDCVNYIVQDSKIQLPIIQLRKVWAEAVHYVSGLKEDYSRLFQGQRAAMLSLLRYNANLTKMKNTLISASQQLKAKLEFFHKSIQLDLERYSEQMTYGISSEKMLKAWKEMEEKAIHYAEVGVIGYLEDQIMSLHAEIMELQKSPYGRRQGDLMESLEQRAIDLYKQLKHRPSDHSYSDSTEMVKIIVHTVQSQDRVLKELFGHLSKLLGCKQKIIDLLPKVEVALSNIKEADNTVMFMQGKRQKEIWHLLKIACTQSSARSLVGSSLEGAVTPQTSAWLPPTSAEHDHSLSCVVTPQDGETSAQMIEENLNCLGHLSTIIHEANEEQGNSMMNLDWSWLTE

[7] = molecular target: T2, Inhibitor of nuclear factor kappa-B kinase subunit alpha (Homo sapiens); conditions: at 1 µM
[8] = molecular target: T3, Inhibitor of nuclear factor kappa-B kinase subunit beta (Homo sapiens) (UniProt O14920); conditions: at 0.1 µM
T3 sequence (whole entry): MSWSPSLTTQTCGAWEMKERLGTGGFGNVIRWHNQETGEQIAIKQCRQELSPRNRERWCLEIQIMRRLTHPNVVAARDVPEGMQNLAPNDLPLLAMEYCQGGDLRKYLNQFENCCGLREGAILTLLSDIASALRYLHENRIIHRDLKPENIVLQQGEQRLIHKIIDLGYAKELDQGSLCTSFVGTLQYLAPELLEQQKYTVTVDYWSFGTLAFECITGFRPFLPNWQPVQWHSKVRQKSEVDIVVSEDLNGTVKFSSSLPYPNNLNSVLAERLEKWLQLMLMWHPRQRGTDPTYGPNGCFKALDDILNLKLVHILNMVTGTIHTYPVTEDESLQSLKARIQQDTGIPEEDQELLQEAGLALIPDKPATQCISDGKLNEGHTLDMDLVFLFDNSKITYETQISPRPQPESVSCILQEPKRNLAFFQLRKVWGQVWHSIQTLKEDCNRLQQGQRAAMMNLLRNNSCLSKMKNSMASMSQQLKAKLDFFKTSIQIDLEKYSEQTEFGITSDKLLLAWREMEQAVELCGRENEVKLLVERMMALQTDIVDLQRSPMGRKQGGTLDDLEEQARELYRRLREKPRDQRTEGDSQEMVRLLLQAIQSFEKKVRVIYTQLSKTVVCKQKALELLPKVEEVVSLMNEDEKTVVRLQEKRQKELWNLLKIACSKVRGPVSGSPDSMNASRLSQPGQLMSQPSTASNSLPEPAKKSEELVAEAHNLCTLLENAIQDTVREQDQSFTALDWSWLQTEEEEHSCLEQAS

[9] = molecular target: T3, Inhibitor of nuclear factor kappa-B kinase subunit beta (Homo sapiens); conditions: at 1 µM
[10] = molecular target: T4, Inhibitor of nuclear factor kappa-B kinase subunit epsilon (Homo sapiens) (UniProt Q14164); conditions: at 0.1 µM
T4 sequence (whole entry): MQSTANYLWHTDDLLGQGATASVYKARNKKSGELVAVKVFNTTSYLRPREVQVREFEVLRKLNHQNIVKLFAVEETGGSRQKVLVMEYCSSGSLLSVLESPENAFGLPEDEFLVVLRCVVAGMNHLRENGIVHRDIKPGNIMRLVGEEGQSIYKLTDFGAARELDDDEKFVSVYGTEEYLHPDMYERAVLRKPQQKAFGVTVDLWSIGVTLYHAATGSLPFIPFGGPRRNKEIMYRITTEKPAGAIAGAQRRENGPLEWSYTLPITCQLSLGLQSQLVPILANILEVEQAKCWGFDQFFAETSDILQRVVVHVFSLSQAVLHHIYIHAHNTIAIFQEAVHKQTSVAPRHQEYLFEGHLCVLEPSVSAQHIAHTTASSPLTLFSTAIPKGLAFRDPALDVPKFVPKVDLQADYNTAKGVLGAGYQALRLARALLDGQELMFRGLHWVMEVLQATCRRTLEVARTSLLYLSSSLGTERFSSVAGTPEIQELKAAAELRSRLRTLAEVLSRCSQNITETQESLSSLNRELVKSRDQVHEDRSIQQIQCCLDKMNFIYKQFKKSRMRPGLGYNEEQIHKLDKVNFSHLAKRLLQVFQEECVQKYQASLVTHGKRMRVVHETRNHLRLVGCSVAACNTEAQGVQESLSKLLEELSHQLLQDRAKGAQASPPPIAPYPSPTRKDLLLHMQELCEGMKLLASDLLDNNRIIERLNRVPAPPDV

[11] = molecular target: T4, Inhibitor of nuclear factor kappa-B kinase subunit epsilon (Homo sapiens); conditions: at 1 µM
[12] = molecular target: T5, Serine/threonine-protein kinase Nek1 (Homo sapiens) (UniProt Q96PY6); conditions: at 0.1 µM
T5 sequence (whole entry): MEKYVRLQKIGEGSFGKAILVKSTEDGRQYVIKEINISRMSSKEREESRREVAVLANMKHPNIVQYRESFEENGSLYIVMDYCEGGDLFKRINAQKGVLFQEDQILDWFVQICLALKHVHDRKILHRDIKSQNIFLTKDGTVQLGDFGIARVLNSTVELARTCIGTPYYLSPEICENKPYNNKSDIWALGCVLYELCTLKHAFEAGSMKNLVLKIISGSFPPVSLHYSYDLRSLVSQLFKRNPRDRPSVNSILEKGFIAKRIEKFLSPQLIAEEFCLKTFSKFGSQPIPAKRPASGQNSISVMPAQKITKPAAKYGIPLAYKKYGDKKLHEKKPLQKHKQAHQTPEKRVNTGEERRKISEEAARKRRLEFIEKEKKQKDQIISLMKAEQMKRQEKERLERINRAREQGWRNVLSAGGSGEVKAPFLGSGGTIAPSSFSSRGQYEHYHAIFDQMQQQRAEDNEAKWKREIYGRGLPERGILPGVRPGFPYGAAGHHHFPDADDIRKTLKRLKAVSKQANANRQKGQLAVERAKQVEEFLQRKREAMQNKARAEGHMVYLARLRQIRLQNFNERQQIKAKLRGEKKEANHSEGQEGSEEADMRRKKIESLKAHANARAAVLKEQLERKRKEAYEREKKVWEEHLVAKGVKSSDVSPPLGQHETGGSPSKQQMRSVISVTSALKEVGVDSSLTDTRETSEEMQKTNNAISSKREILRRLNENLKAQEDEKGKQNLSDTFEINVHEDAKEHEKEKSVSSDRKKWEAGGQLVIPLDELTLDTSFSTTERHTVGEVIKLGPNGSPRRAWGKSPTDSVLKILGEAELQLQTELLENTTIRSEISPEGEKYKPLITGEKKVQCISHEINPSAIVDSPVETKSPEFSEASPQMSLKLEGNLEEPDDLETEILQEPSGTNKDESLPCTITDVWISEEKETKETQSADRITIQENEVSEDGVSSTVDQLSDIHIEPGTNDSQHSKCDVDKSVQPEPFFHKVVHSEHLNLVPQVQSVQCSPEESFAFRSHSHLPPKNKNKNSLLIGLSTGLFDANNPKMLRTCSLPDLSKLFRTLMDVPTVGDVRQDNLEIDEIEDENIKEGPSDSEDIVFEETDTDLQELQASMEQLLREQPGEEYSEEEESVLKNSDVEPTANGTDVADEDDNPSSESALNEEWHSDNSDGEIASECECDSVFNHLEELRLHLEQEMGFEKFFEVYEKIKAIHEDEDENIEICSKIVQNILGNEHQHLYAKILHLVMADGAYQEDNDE

[13] = molecular target: T5, Serine/threonine-protein kinase Nek1 (Homo sapiens); conditions: at 1 µM
[14] = molecular target: T6, Serine/threonine-protein kinase Nek2 (Homo sapiens) (UniProt P51955); conditions: at 0.1 µM
T6 sequence (whole entry): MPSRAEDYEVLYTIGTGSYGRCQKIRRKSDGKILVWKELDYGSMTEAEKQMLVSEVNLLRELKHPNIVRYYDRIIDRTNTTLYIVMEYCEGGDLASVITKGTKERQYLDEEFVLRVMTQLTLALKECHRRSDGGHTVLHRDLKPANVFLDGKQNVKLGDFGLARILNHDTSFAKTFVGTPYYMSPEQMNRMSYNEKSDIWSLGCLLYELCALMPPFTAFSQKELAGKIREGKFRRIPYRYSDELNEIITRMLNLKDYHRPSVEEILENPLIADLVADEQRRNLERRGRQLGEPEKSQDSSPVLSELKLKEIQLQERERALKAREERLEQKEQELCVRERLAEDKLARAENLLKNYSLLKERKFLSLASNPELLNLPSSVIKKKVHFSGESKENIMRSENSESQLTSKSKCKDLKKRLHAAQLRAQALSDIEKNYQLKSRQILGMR

[15] = molecular target: T6, Serine/threonine-protein kinase Nek2 (Homo sapiens); conditions: at 1 µM
[16] = molecular target: Serine/threonine-protein kinase Nek6 (Homo sapiens) (UniProt Q9HC98); conditions: at 0.1 µM
[17] = molecular target: Serine/threonine-protein kinase Nek6 (Homo sapiens) (UniProt Q9HC98); conditions: at 1 µM
[18] = molecular target: Serine/threonine-protein kinase Nek7 (Homo sapiens) (UniProt Q8TDX7); conditions: at 0.1 µM
[19] = molecular target: Serine/threonine-protein kinase Nek7 (Homo sapiens) (UniProt Q8TDX7); conditions: at 1 µM
[20] = molecular target: T7, Serine/threonine-protein kinase Nek9 (Homo sapiens) (UniProt Q8TD19); conditions: at 0.1 µM;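 note: reported value is the mean percent inhibition of NEK9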
T7 sequence (whole entry): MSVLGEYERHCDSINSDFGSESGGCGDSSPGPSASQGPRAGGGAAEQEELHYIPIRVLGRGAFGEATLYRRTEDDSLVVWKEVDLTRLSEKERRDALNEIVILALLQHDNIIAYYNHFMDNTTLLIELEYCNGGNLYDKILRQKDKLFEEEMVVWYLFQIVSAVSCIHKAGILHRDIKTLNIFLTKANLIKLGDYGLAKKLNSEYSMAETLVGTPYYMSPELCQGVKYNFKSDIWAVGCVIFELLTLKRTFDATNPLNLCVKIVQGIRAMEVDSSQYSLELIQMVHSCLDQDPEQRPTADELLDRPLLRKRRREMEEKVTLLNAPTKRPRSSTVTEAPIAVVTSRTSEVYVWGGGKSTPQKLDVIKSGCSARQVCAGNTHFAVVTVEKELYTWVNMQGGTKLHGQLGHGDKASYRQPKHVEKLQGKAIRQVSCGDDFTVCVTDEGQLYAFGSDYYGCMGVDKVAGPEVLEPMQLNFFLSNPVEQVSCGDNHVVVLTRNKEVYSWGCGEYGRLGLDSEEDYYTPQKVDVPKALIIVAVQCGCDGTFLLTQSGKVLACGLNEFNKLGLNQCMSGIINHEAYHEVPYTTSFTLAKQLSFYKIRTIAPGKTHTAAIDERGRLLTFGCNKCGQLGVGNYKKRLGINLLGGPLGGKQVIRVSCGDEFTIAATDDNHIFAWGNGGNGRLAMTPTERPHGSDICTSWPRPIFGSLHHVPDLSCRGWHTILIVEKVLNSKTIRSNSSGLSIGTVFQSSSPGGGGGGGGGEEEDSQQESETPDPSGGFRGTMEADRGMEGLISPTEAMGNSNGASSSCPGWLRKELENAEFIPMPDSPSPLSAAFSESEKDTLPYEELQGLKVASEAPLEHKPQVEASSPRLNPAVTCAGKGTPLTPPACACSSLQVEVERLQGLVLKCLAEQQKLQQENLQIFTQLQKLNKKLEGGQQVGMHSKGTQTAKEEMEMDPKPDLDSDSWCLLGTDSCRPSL

Sequence of Serine/threonine-protein kinase Nek6 (Homo sapiens) (Q9HC98 whole entry): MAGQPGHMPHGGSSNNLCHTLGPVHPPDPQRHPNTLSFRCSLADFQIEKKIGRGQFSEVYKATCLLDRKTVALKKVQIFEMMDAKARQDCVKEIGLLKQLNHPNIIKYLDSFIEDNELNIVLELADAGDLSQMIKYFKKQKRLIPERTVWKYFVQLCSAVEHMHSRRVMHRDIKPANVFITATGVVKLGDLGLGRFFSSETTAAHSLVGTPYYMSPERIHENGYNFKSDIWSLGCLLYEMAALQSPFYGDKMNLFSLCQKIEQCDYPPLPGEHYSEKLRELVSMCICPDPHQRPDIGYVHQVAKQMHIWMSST
Sequence of Serine/threonine-protein kinase Nek7 (Homo sapiens) (Q8TDX7 whole entry, looked up): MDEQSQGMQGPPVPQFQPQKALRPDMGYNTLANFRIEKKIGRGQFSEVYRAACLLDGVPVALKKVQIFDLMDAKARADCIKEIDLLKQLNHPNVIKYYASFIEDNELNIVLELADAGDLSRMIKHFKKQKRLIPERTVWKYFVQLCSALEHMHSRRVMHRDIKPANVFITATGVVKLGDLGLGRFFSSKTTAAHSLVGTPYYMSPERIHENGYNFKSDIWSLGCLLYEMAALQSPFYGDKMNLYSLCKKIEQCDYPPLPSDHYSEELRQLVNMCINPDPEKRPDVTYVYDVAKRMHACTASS
Sequence of Casein kinase II subunit alpha (Homo sapiens) (P68400 whole entry, looked up): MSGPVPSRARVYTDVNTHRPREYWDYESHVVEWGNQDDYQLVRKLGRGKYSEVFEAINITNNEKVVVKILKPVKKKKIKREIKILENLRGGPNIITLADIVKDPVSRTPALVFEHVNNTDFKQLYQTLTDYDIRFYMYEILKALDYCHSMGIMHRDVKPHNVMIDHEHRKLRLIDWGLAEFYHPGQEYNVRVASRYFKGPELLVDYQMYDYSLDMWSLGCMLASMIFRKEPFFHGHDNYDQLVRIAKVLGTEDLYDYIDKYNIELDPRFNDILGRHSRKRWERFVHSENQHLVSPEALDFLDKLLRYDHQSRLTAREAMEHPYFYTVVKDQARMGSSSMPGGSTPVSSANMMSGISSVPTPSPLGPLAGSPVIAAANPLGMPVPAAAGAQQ
Sequence of Sphingosine kinase 1 (Homo sapiens) (Q9NYA1 whole entry): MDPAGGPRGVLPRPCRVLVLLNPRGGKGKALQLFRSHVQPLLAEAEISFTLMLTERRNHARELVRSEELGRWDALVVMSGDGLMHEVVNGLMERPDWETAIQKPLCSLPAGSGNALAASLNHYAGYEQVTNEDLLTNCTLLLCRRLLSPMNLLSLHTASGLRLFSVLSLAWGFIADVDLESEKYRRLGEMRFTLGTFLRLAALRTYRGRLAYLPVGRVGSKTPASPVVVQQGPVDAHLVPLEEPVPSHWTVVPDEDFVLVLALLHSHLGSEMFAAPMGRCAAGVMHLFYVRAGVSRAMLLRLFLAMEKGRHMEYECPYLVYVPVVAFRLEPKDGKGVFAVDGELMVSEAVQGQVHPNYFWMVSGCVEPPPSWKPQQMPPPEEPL

Question: Which results are given for `O=C(Nc1n[nH]c2nc(-c3ccc(O)cc3)c(Br)cc12)C1CC1`?
Answer: inhibition [1]: -0.49%; inhibition [2]: -0.76%; inhibition [3]: -0.74%; inhibition [4]: 3.43%; inhibition [5]: 5.84%; inhibition [6]: 8.51%; inhibition [7]: 12.4%; inhibition [8]: 6.98%; inhibition [9]: 9.61%; inhibition [10]: 8.95%; inhibition [11]: 12.2%; inhibition [12]: 3.52%; inhibition [13]: 11.2%; inhibition [14]: 6.4%; inhibition [15]: 9%; inhibition [16]: 3.51%; inhibition [17]: 15.2%; inhibition [18]: 13.2%; inhibition [19]: 46.3%; inhibition [20]: 13.9%
